Assay in all cases: MAPPIT interaction score (arbitrary units); higher = stronger binary interaction signal, active = hit call of the paper
For one experiment, the system named is CG12567. To be noted: MAPPIT configuration: N-N; pair source set: Finley_Y2H.
In another experiment the test system is mRpL47. To be noted: MAPPIT configuration: N-N; pair source set: Finley_Y2H.
In a further experiment the test system is C15. The following applies: MAPPIT configuration: N-N; pair source set: Lit-BS-16.
Another experiment relates to CG46385. The following applies: MAPPIT configuration: N-N; pair source set: screen_1.
In a further experiment the test system is CG7011. The following applies: MAPPIT configuration: N-N; pair source set: Lit-BS-16.
The subject of the next experiment is CG1640. The following applies: MAPPIT configuration: N-C; pair source set: screen_4.
The next experiment deals with Pex5. The following applies: MAPPIT configuration: N-N; pair source set: Curagen_low_conf.
The next experiment deals with CG3703. To be noted: MAPPIT configuration: N-N; pair source set: Finley_Y2H.
A further experiment concerns Atg1. The following applies: MAPPIT configuration: N-N; pair source set: Finley_Y2H.
A further experiment has as its system CG8997. To be noted: MAPPIT configuration: N-N; pair source set: Finley_Y2H.
Another experiment concerns CG3517. To be noted: MAPPIT configuration: N-N; pair source set: screen_1.
The test system of another experiment is CG2120. To be noted: MAPPIT configuration: N-C; pair source set: screen_3.
In the next experiment the test system is Odj. To be noted: MAPPIT configuration: N-N; pair source set: screen_2.
For the next experiment, the system named is caup. To be noted: MAPPIT configuration: N-C; pair source set: screen_3.
Another experiment has as its system CG15545. The following applies: MAPPIT configuration: N-N; pair source set: Curagen_low_conf.
The test system of the next experiment is CG31740. The following applies: MAPPIT configuration: N-N; pair source set: screen_2.
The subject of the next experiment is CG4250. The following applies: MAPPIT configuration: N-C; pair source set: screen_4.
In another experiment the test system is lms. The following applies: MAPPIT configuration: N-N; pair source set: screen_1.
The subject of a further experiment is CG5111. The following applies: MAPPIT configuration: N-C; pair source set: screen_3.
In the next experiment the test system is CG4619. To be noted: MAPPIT configuration: N-N; pair source set: DPIM.
Another experiment concerns CG44250. To be noted: MAPPIT configuration: N-N; pair source set: screen_2.
A further experiment concerns lwr. To be noted: MAPPIT configuration: N-N.
The next experiment concerns CG14044. To be noted: MAPPIT configuration: N-N; pair source set: Finley_Y2H.
The test system of another experiment is CG8173. To be noted: MAPPIT configuration: N-N; pair source set: screen_1.
The test system of a further experiment is Vsx2. The following applies: MAPPIT configuration: N-N; pair source set: screen_2.
For a further experiment, the system named is CG4116. To be noted: MAPPIT configuration: N-N; pair source set: Curagen_high_conf.
In the next experiment the test system is CG31406. To be noted: pair source set: RRS.
The next experiment relates to Hakai. To be noted: MAPPIT configuration: N-N; pair source set: DPIM.
The test system of the next experiment is Lkb1. The following applies: MAPPIT configuration: N-N; pair source set: DPIM.
The next experiment relates to RnrS. The following applies: MAPPIT configuration: N-N; pair source set: DPIM.
The subject of the next experiment is bai. To be noted: MAPPIT configuration: N-N; pair source set: DPIM.
The subject of the next experiment is mRpS24. The following applies: MAPPIT configuration: N-N; pair source set: DPIM.
The next experiment has as its system scf. The following applies: MAPPIT configuration: N-N; pair source set: DPIM.
Another experiment relates to CG1607. To be noted: MAPPIT configuration: N-N; pair source set: DPIM.
For another experiment, the system named is CG14985. The following applies: MAPPIT configuration: N-N; pair source set: screen_2.
A further experiment deals with CG17377. The following applies: MAPPIT configuration: N-C; pair source set: screen_4.
The next experiment has as its system CG32817. To be noted: MAPPIT configuration: N-N; pair source set: screen_2.
The test system of a further experiment is Mst87F. The following applies: MAPPIT configuration: N-N; pair source set: screen_2.
In a further experiment the test system is Arpc3A. The following applies: pair source set: Lit-BM-16.
The subject of the next experiment is CG9132. To be noted: MAPPIT configuration: N-N; pair source set: Finley_Y2H.
Another experiment concerns Reph. The following applies: MAPPIT configuration: N-C; pair source set: Lit-BM-16.
The subject of another experiment is CG9775. To be noted: MAPPIT configuration: N-N; pair source set: DPIM.
For a further experiment, the system named is CG9536. To be noted: MAPPIT configuration: N-N; pair source set: DPIM.
A further experiment relates to Ktl. To be noted: MAPPIT configuration: N-N; pair source set: screen_2.
The subject of another experiment is Tina-1. The following applies: MAPPIT configuration: N-N; pair source set: DPIM.
A further experiment concerns Nost. The following applies: MAPPIT configuration: N-N; pair source set: Curagen_high_conf.
Another experiment relates to D. To be noted: MAPPIT configuration: N-N; pair source set: Finley_Y2H.
In a further experiment the test system is chn. To be noted: MAPPIT configuration: N-N; pair source set: Curagen_low_conf.
In a further experiment the test system is PAN3. The following applies: MAPPIT configuration: N-N; pair source set: screen_1.
Another experiment relates to l(3)05822. To be noted: MAPPIT configuration: N-N; pair source set: screen_2.
The next experiment concerns mad2. The following applies: MAPPIT configuration: N-N; pair source set: Finley_Y2H.
The next experiment relates to Eno. The following applies: MAPPIT configuration: N-N; pair source set: Lit-BM-16.
For a further experiment, the system named is MESK2. The following applies: MAPPIT configuration: N-N; pair source set: Lit-BS-16.
A further experiment has as its system RfC3. To be noted: pair source set: Lit-BM-16.
The subject of another experiment is CG9986. To be noted: MAPPIT configuration: N-N; pair source set: Lit-BS-16.
Another experiment has as its system HP1e. To be noted: MAPPIT configuration: N-N; pair source set: Lit-BS-16.
A further experiment relates to Sec24CD. The following applies: MAPPIT configuration: N-N; pair source set: Lit-BS-16.
A further experiment deals with PGAP5. To be noted: MAPPIT configuration: N-N; pair source set: Finley_Y2H.
For another experiment, the system named is CkIIalpha. The following applies: MAPPIT configuration: N-N; pair source set: Lit-BM-16.
The test system of another experiment is Gmppa. To be noted: MAPPIT configuration: N-N; pair source set: Curagen_high_conf.
Another experiment has as its system su(Hw). The following applies: MAPPIT configuration: N-N; pair source set: DPIM.
The test system of the next experiment is Src64B. To be noted: MAPPIT configuration: N-N; pair source set: Lit-BS-16.
The next experiment deals with Doa. To be noted: MAPPIT configuration: N-N; pair source set: Finley_Y2H.
A further experiment has as its system Smg6. The following applies: MAPPIT configuration: N-N; pair source set: Finley_Y2H.
Another experiment deals with Srp54. The following applies: MAPPIT configuration: N-N; pair source set: Finley_Y2H.
Another experiment deals with Nup93-1. To be noted: MAPPIT configuration: N-N; pair source set: Curagen_low_conf.
For the next experiment, the system named is apt. To be noted: MAPPIT configuration: N-N; pair source set: Curagen_low_conf.
The subject of a further experiment is Nup50. To be noted: pair source set: Lit-BM-16.
Another experiment has as its system Mlf. To be noted: pair source set: Lit-BM-16.
Another experiment concerns pan. To be noted: MAPPIT configuration: N-N; pair source set: Finley_Y2H.
The next experiment relates to Prx2. The following applies: MAPPIT configuration: N-N; pair source set: Curagen_high_conf.

Unmarked numbers belong to inactive results.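 The calls were made as follows: active = MAPPIT score above the 99th percentile of random reference set scores in the same batch; inactive = at or below it.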
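Also: HEK293T cells with Epo stimulation, STAT-responsive firefly luciferase reporter, fold induction versus unstimulated cells divided by the larger fold induction of two negative controls lacking either bait or prey.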

SmB, sequence (chain, as listed by the source): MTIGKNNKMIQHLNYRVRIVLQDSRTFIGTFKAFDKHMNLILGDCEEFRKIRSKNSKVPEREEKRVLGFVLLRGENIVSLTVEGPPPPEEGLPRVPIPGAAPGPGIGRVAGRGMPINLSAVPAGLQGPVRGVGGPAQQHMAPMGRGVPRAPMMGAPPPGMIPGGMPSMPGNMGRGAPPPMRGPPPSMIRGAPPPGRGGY
dsx, sequence (chain, as listed by the source): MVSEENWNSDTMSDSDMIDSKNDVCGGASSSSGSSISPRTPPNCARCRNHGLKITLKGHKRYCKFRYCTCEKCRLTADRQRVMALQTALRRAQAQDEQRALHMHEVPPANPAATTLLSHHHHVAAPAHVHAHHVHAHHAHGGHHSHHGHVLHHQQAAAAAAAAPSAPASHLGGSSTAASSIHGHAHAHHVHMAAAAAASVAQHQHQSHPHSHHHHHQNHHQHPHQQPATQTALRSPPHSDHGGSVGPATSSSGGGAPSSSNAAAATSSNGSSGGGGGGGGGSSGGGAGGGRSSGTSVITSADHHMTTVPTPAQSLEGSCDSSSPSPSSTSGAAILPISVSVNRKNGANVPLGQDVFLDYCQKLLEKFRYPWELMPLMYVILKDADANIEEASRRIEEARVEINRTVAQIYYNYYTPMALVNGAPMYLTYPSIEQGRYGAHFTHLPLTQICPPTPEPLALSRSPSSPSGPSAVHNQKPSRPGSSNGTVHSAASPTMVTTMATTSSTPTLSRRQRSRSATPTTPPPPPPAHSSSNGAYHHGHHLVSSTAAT
Gsc, sequence (chain, as listed by the source): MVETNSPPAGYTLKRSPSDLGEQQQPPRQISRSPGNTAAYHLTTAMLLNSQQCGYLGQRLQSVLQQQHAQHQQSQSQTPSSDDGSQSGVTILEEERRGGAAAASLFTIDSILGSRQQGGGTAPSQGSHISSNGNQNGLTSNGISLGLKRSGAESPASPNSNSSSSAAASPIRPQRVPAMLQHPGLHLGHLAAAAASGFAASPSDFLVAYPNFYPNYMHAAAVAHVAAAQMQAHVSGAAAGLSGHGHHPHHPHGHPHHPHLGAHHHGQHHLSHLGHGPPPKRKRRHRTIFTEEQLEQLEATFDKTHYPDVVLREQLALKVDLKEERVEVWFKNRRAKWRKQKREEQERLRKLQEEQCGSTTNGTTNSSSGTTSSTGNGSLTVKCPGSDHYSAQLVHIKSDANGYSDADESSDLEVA
bowl, sequence (chain, as listed by the source): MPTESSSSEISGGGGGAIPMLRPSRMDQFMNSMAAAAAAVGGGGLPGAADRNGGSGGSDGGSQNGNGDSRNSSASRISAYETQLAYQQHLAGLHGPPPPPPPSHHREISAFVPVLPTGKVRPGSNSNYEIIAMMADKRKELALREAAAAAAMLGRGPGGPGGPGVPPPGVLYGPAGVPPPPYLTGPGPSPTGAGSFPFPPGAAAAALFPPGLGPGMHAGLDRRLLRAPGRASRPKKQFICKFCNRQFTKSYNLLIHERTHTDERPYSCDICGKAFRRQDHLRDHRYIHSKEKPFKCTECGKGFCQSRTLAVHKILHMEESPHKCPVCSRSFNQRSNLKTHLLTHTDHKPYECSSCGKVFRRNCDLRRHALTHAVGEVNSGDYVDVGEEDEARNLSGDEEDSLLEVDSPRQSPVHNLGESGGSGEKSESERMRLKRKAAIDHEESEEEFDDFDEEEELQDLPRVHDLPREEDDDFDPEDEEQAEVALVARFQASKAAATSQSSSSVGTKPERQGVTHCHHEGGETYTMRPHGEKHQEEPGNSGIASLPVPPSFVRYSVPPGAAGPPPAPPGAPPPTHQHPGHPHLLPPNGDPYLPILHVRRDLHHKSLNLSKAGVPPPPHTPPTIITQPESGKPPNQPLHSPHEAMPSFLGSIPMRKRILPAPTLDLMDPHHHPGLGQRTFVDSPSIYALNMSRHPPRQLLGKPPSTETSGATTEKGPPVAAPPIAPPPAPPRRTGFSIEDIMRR
Hsc70-1, sequence (chain, as listed by the source): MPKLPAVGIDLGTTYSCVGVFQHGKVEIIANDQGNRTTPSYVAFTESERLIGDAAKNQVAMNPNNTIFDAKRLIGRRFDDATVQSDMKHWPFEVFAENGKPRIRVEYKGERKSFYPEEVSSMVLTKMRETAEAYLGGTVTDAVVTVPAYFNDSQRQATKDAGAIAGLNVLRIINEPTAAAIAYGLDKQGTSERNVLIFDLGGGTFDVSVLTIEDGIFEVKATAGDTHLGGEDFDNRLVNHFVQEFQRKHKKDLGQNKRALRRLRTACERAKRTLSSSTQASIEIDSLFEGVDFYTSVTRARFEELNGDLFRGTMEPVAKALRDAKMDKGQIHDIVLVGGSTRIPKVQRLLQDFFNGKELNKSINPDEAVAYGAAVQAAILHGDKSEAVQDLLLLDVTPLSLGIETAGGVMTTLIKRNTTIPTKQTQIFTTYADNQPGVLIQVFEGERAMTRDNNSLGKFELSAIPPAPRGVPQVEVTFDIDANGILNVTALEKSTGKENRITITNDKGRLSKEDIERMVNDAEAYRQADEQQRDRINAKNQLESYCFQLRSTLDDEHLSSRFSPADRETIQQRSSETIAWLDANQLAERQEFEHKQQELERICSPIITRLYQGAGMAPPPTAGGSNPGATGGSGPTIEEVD
Doa, sequence (chain, as listed by the source): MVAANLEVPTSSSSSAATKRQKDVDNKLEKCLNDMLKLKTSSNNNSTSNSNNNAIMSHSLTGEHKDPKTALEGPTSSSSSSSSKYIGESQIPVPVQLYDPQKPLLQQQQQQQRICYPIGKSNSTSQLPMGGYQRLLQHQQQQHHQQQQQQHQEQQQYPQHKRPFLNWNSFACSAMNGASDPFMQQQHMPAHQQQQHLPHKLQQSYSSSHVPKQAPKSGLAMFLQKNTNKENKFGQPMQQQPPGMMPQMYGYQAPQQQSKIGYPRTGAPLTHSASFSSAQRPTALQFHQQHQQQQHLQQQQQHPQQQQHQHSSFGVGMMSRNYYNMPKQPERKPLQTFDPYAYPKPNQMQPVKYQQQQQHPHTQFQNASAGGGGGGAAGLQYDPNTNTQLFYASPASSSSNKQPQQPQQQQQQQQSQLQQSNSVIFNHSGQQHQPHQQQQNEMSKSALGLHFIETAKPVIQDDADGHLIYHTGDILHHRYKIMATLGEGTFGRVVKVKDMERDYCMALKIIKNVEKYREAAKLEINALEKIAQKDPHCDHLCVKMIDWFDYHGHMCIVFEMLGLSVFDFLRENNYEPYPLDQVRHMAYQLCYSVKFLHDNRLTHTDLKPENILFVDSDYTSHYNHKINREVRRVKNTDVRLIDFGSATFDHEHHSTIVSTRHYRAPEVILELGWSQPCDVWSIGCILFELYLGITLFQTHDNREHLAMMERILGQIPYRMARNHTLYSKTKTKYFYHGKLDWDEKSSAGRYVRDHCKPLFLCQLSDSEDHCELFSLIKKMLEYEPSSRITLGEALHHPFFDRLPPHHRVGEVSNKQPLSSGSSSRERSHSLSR
RfC4, sequence (chain, as listed by the source): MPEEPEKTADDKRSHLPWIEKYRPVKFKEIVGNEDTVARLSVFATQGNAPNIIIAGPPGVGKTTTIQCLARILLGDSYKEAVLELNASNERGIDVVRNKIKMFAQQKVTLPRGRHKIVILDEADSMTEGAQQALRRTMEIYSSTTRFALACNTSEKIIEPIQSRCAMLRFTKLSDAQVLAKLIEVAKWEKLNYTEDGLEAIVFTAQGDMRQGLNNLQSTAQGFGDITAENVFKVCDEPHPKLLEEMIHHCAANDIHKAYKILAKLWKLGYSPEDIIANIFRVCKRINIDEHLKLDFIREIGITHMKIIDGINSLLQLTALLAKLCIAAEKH
Pen, sequence (chain, as listed by the source): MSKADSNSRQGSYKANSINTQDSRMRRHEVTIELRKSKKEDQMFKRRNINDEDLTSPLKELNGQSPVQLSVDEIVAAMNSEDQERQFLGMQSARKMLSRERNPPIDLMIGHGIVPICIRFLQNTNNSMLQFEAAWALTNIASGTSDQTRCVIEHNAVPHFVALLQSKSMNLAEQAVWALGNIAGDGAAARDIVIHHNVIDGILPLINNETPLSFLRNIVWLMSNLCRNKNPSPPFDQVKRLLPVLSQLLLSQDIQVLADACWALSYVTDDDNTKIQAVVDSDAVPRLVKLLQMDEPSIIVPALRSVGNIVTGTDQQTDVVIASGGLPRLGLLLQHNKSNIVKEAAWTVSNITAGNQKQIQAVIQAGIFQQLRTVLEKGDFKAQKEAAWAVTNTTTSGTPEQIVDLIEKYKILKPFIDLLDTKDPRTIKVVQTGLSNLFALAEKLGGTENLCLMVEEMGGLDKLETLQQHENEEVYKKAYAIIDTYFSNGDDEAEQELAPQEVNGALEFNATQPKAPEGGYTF
Hsp70Aa, sequence (chain, as listed by the source): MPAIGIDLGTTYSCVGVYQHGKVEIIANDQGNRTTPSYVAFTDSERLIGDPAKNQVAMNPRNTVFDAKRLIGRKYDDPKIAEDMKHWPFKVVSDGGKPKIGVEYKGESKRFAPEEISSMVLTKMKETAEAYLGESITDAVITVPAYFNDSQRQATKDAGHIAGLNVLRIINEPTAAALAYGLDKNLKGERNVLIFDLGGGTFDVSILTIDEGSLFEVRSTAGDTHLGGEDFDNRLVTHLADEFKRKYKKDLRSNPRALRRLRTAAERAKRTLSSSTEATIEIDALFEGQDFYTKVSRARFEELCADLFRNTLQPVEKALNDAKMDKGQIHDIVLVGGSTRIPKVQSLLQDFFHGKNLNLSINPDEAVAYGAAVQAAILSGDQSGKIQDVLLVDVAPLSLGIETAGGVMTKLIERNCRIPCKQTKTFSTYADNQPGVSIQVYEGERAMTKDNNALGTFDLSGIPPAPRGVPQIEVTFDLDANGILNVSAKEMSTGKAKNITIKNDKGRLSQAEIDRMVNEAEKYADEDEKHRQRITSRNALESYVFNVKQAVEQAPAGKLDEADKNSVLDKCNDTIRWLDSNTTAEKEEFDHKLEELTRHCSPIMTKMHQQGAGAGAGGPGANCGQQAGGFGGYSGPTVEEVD
RpL39, sequence (chain, as listed by the source): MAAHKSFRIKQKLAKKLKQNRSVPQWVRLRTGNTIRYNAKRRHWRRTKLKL

For the substance prd, the results for the MAPPIT interaction score in the experiment on CG12567 and with mRpL47 were 2.65 and 0.0739, respectively.
For the substance bsh, in the experiment on C15, the MAPPIT interaction score is 0.102.
With Poxm, the MAPPIT interaction score is 1.84 with CG46385 and 0.0698 with CG7011.
As to Acam, the MAPPIT interaction score in the experiment on CG1640 is 0.679; with Pex5, 0.715.
With gsb-n, the MAPPIT interaction score in the experiment on CG3703 is 0.258.
With Rbp6, the MAPPIT interaction score in the experiment with Atg1 was 0.221.
On to lark, for which the MAPPIT interaction score in the experiment with CG8997 was 1.37.
On to e(y)3, for which the MAPPIT interaction score with CG3517 is 3.82 (active).
As to bowl, the MAPPIT interaction score was 0.273 with CG2120, -0.226 in the experiment on Odj and -0.0689 in the experiment with caup.
As for RpL23, the MAPPIT interaction score with CG15545 was 0.083.
On to Gsc, for which the MAPPIT interaction score in the experiment on CG31740 is 3.16 (active); in the experiment on CG4250, 1.43; in the experiment with lms, -0.637.
For the substance Abd-B, the MAPPIT interaction score in the experiment with CG5111 was 1.34.
As for pnr, the MAPPIT interaction score in the experiment on CG4619 was 3.3 (active).
cher: the figures for the MAPPIT interaction score with CG44250 and with lwr (pair source set: DPIM) were 0.155 and -0.358, respectively.
For zen, the MAPPIT interaction score in the experiment with CG14044 is 1.38.
Consider otp, for which the MAPPIT interaction score was -0.108 in the experiment with CG8173 and -0.232 with Vsx2.
For SmD1, the MAPPIT interaction score in the experiment with CG4116 was -0.319.
As to Hsc70-1, the MAPPIT interaction score with CG31406 (MAPPIT configuration: N-C) is 1.43; in the experiment on CG31406 (MAPPIT configuration: N-N) it was -0.111; in the experiment with Hakai, 0.323; in the experiment with Lkb1, -0.0906; with RnrS, 1; with bai, -0.235. Moreover, the MAPPIT interaction score with mRpS24 is -0.169; in the experiment with scf, 1.56.
For Fmr1, the MAPPIT interaction score in the experiment with CG1607 was 0.0271.
Regarding Vps60, in the experiment on CG14985, the MAPPIT interaction score was 0.0854.
dsx: the MAPPIT interaction score is 2.14 in the experiment with CG17377, 2.31 in the experiment with CG32817 and 4.59 (active) with Mst87F.
As for Arpc2, the values for the MAPPIT interaction score in the experiment on Arpc3A (MAPPIT configuration: N-C) and in the experiment with Arpc3A (MAPPIT configuration: N-N) were 2.37 and 0.165, respectively.
Turning to Gyc89Da, the MAPPIT interaction score in the experiment with CG9132 was 0.702.
With mnb, in the experiment with Reph, the MAPPIT interaction score was 1.38.
Consider RpL4, for which, in the experiment with CG9775, the MAPPIT interaction score is -0.331.
As for Arf1, the MAPPIT interaction score was 0.397 in the experiment on CG9536, 2.35 in the experiment with Ktl and 0.274 in the experiment with Tina-1.
For Src42A, in the experiment on Nost, the MAPPIT interaction score is 1.25.
On to RpL39, for which the MAPPIT interaction score with D was -0.321.
As to Hsp83, the MAPPIT interaction score in the experiment on chn was 0.266.
SmB: the MAPPIT interaction score is -0.24 in the experiment with PAN3, 0.0651 with l(3)05822 and -0.029 in the experiment on mad2.
Turning to Cyp1, the MAPPIT interaction score with Eno was 0.063; with MESK2 it was 0.0293.
For the substance RfC4, the MAPPIT interaction score was 3.58 with RfC3 (MAPPIT configuration: N-C) and 6.38 (active) in the experiment with RfC3 (MAPPIT configuration: N-N).
Consider Hsp70Aa, for which the MAPPIT interaction score in the experiment with CG9986 was 0.269; in the experiment on HP1e it was 0.126.
With Jon99Cii, the MAPPIT interaction score with Sec24CD was -0.28.
Regarding Dfd, in the experiment with PGAP5, the MAPPIT interaction score was 0.749.
For the substance CkIIbeta, in the experiment with CkIIalpha, the MAPPIT interaction score is 3.04 (active).
Consider Gmppb, for which, in the experiment with Gmppa, the MAPPIT interaction score is 1.26.
Non1: the MAPPIT interaction score in the experiment on su(Hw) was 0.589.
Pgi: the MAPPIT interaction score with Src64B was -0.233.
Turning to Doa, the MAPPIT interaction score was 1.07 with Doa, 1.25 in the experiment on Smg6, -1.75 in the experiment on Srp54 and -1.12 in the experiment with lwr (pair source set: Finley_Y2H).
On to Hrb98DE, for which the MAPPIT interaction score in the experiment with Nup93-1 was -0.403; in the experiment on apt, -0.399.
As for Pen, the MAPPIT interaction score was 0.849 with Nup50 (MAPPIT configuration: N-C) and 0.121 with Nup50 (MAPPIT configuration: N-N).
For the substance DnaJ-1, the figures for the MAPPIT interaction score in the experiment with Mlf (MAPPIT configuration: N-C) and with Mlf (MAPPIT configuration: N-N) were 1.44 and 0.787, respectively.
Take Cdk5: the MAPPIT interaction score in the experiment on pan is -0.4.
On to Srx, for which the MAPPIT interaction score with Prx2 is -0.16.

Source of the values: the supplement of paper PMC10105736.
